Data reported in the supplement of paper PMC11628255, “Interference of metal ions on the bioluminescent signal of firefly, Renilla, and NanoLuc luciferases in high-throughput screening assays” (Frontiers in Chemistry, 2024).
± gives the standard deviation of the averaged measurements.

Tested on: NanoLuc luciferase (NLuc)
Assay: residual bioluminescent signal relative to negative (DMSO) control; higher = less interference (more residual luciferase signal)
Experimental: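 Purified luciferase (FLuc 10 nM + 10 uM D-luciferin; NLuc 10 pM + 10 uM furimazine; RLuc 50 pM + 2 uM coelenterazine) in 384-well plates; metal salt pre-incubated with enzyme 10 min at RT, substrate added and luminescence read after 10 min. Signal normalised to plate DMSO negative control (% N_VALUE = x/mean neg *100); triplicate wells at 0.01, 1 and 5 mM salt.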

[1] = metal salt concentration 0.01 mM, HEPES conditions (100 mM HEPES, 0.1% BSA, pH 7.5)
[2] = metal salt concentration 0.01 mM, screening conditions (PBS, 0.1% BSA, pH 7.4)
[3] = metal salt concentration 1 mM, HEPES conditions (100 mM HEPES, 0.1% BSA, pH 7.5)
[4] = metal salt concentration 1 mM, screening conditions (PBS, 0.1% BSA, pH 7.4)
[5] = metal salt concentration 5 mM, HEPES conditions (100 mM HEPES, 0.1% BSA, pH 7.5)
[6] = metal salt concentration 5 mM, screening conditions (PBS, 0.1% BSA, pH 7.4)

Row | Structure (SMILES) | residual bioluminescent signal [1] [%] | residual bioluminescent signal [2] [%] | residual bioluminescent signal [3] [%] | residual bioluminescent signal [4] [%] | residual bioluminescent signal [5] [%] | residual bioluminescent signal [6] [%]
1 | O=C([O-])[O-].[Cs+].[Cs+] [caesium carbonate] | 99.36 ± 0.78 | 98.8 ± 6.6 | 96.5 ± 3.1 | 102 ± 3 | 91.4 ± 3.5 | 92.2 ± 2.9
2 | O=S(=O)([O-])[O-].[Mn+2] [manganese(II) sulfate] | 93.9 ± 2.1 | 96.1 ± 2.1 | 95 ± 3 | 92.7 ± 1.3 | 96 ± 1.4 | 73.4 ± 2.1
3 | O.O.O.O.O.O.O.O.O.O.O=S(=O)([O-])[O-].[Na+].[Na+] [sodium sulfate] | 96 ± 3.7 | 96.8 ± 5 | 96.8 ± 4 | 96 ± 4.3 | 98.4 ± 1.1 | 95.6 ± 4.4
4 | O=S(=O)([O-])[O-].[Fe+2] [iron(II) sulfate] | 92.06 ± 0.82 | 97.1 ± 1.1 | 12.2 ± 3.3 | 29 ± 1.3 | 0.329 ± 0.23 | 1.15 ± 0.23
5 | [Cl][Fe][Cl] [iron(II) chloride] | 95.6 ± 6 | 99.7 ± 4.5 | 2.39 ± 1.2 | 10.5 ± 2.6 | 0.172 ± 0.13 | 0.779 ± 0.37
6 | [Cl][Fe]([Cl])[Cl] [iron(III) chloride] | 90.2 ± 4 | 93 ± 3 | 0.54 ± 0.37 | 53.4 ± 2.6 | 0.188 ± 0.081 | 0.189 ± 0.24
7 | O=C([O-])[O-].[K+].[K+] [potassium carbonate] | 91.3 ± 2.9 | 100 ± 4 | 92.1 ± 8.9 | 97.6 ± 3 | 95.6 ± 1.7 | 96.6 ± 3.6
